# Measurements published in PubChem BioAssay (NCI).
# This is part of a sample that, as a whole, favours compounds with a hit. Of some 79,000 tested, about 15% had one in any assay. A number with no mark means an inactive call. Active and inactive are the calls of the source. Cut-off read from the data, not from the text of the source: active = growth inhibition above about 70%; inactive = the rest.
# Experiments:
# [1] = NCI Yeast Anticancer Drug Screen. Data for the rad52 strain (AID 147);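 note: 0% = growth of vehicle-treated control cultures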; conditions: S. cerevisiae rad52 mutant growth inhibition, active compounds read high
# Procedure, shortened: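 The repair-mutant yeast strain was incubated with compounds, then growth was read and inhibition derived relative to vehicle.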
# [2] = NCI Yeast Anticancer Drug Screen. Data for the wt1 strain (AID 149);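 note: 0% = growth of vehicle-treated wt1 cultures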; conditions: S. cerevisiae wt1 strain (SPY 50644) growth inhibition, active compounds read high
# Procedure, shortened: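 The wt1 strain was treated with compounds, and growth was compared with vehicle-treated cultures to give inhibition.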
# [3] = NCI Yeast Anticancer Drug Screen. Data for the rad50EPP+ strain (AID 151);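 note: 0% = growth of vehicle-treated control cultures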; conditions: S. cerevisiae rad50 mutant strain, active compounds read high
# Procedure, shortened: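 Vehicle-normalised growth inhibition; rad50EPP+ yeast strain, altered in DNA damage repair, compound-treated.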
# [4] = NCI Yeast Anticancer Drug Screen. Data for the mgt1 strain (AID 153); conditions: S. cerevisiae mgt1 mutant growth inhibition, active compounds read high
# Procedure, shortened: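 Vehicle-normalized growth inhibition is determined in mgt1 yeast, a strain selected for a defined alteration in DNA repair or cell cycle control.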
# [5] = NCI Yeast Anticancer Drug Screen. Data for the rad50 strain (AID 155);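 note: 0% = growth of vehicle-only cultures of the same strain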; conditions: S. cerevisiae rad50 strain growth inhibition, active compounds read high
# Procedure, shortened: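 Cells are treated with compound, grown, and their growth is then scored against vehicle-only cultures of the same repair-deficient yeast strain.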
# [6] = NCI Yeast Anticancer Drug Screen. Data for the mec2-1 strain (AID 157); conditions: S. cerevisiae mec2-1 strain, active compounds read high
# Procedure, shortened: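 Mutant yeast (mec2-1) grown with compound; growth inhibition relative to vehicle control reported.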
# [7] = NCI Yeast Anticancer Drug Screen. Data for the rad14 strain (AID 159);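 note: 0% = growth of vehicle-treated control cultures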; conditions: S. cerevisiae rad14 strain growth inhibition, active compounds read high
# Procedure, shortened: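 Readout: yeast growth inhibition, referenced to vehicle-only cultures. Strain bears a defined alteration in DNA damage repair.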
# [8] = NCI Yeast Anticancer Drug Screen. Data for the sgs1 mgt1 strain (AID 161);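 note: 0% = growth of cultures given vehicle only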; conditions: S. cerevisiae sgs1 mgt1 strain, active compounds read high
# Procedure, shortened: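 Compounds are added to genetically altered yeast, and growth is compared with cultures given vehicle alone to give percent inhibition.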
# [9] = NCI Yeast Anticancer Drug Screen. Data for the CLN2oe strain (AID 163);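 note: 0% = growth of vehicle-only control cultures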; conditions: S. cerevisiae CLN2oe strain, active compounds read high
# Procedure, shortened: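 Compounds are applied to yeast harbouring a defined cell-cycle control change; reduced growth compared with vehicle-treated controls gives the value.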
# [10] = NCI Yeast Anticancer Drug Screen. Data for the cln2 rad14 strain (AID 165);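 note: 0% = growth equal to vehicle treated cultures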; conditions: S. cerevisiae cln2 rad14 strain, active compounds read high
# Procedure, shortened: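 Readout is yeast growth inhibition versus vehicle-treated controls, using a strain with cln2 and rad14 alterations exposed to compound.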
# [11] = NCI Yeast Anticancer Drug Screen. Data for the bub3 strain (AID 167); conditions: S. cerevisiae bub3 mutant strain, active compounds read high
# Procedure, shortened: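 Part of a panel of yeast mutants defective in DNA damage repair or cell cycle regulation. Each strain is grown with compound, and inhibition is calculated relative to solvent-treated cultures.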
# [12] = NCI Yeast Anticancer Drug Screen. Data for the wt2 strain (AID 169);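 note: 0% = growth of vehicle-treated yeast cultures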; conditions: S. cerevisiae wt2 strain growth inhibition, active compounds read high
# Procedure, shortened: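 Against vehicle-treated controls, the growth of yeast exposed to each compound was compared, and the inhibition was recorded.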
# [13] = NCI Yeast Anticancer Drug Screen. Data for the mlh1 strain (AID 171);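 note: 0% = growth of vehicle-treated control cultures of the same strain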; conditions: S. cerevisiae mlh1 strain growth inhibition, active compounds read high
# Procedure, shortened: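 Measured: yeast growth. Reference: vehicle-treated controls. Organism: strain with a defined alteration affecting DNA damage repair or cell cycle control, treated with compound.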
# [14] = NCI Yeast Anticancer Drug Screen. Data for the sgs1 strain (AID 173);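 note: 0% = growth of vehicle-only control cultures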; conditions: S. cerevisiae sgs1 mutant, active compounds read high
# Procedure, shortened: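 Each compound was added to cultures of the altered yeast strain. Growth was recorded, and inhibition was derived by comparison with vehicle controls.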
# [15] = NCI Yeast Anticancer Drug Screen. Data for the mlh1 rad18 strain (AID 175); conditions: S. cerevisiae mlh1 rad18 strain growth inhibition, active compounds read high
# Procedure, shortened: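 Genetically defined yeast (DNA repair-deficient) exposed to compounds; growth inhibition determined relative to vehicle.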
# [16] = NCI Yeast Anticancer Drug Screen. Data for the rad18 strain (AID 177); conditions: S. cerevisiae rad18 mutant growth inhibition, active compounds read high
# Procedure, shortened: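 Vehicle-treated cultures served as the baseline for scoring compound-induced growth inhibition in DNA-repair-mutant yeast.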
# [17] = at 5.0 µM (retest, dose inferred, filed as 0.5)
# [18] = at 50.0 µM (retest, dose inferred, filed as 5.0)
compound,measurement,setting,value
COC(C(O)CO)C(O)C(O)C(=O)NNc1ccccc1 (stereo unspecified),growth inhibition,[1]; at 1.2 µM,12%
same,growth inhibition,[1]; at 3.7 µM,23%
same,growth inhibition,[1]; at 11.0 µM,45%
same,growth inhibition,[1]; at 33.0 µM,61%
same,growth inhibition,[1]; at 100.0 µM,93% (active)
same,growth inhibition,[2]; at 1.2 µM,1%
same,growth inhibition,[2]; at 3.7 µM,5%
same,growth inhibition,[2]; at 11.0 µM,29%
same,growth inhibition,[2]; at 33.0 µM,36%
same,growth inhibition,[2]; at 100.0 µM,66%
same,growth inhibition,[3]; at 1.2 µM,15%
same,growth inhibition,[3]; at 3.7 µM,29%
same,growth inhibition,[3]; at 11.0 µM,37%
same,growth inhibition,[3]; at 33.0 µM,41%
same,growth inhibition,[3]; at 100.0 µM,68%
same,growth inhibition,[4]; at 1.2 µM,-1%
same,growth inhibition,[4]; at 3.7 µM,11%
same,growth inhibition,[4]; at 11.0 µM,29%
same,growth inhibition,[4]; at 33.0 µM,26%
same,growth inhibition,[4]; at 100.0 µM,94% (active)
same,growth inhibition,[5]; at 1.2 µM,35%
same,growth inhibition,[5]; at 3.7 µM,41%
same,growth inhibition,[5]; [17],9%
same,growth inhibition,[5]; at 11.0 µM,68%
same,growth inhibition,[5]; at 33.0 µM,79% (active)
same,growth inhibition,[5]; [18],71% (active)
same,growth inhibition,[5]; at 50.0 µM,96.1% (active)
same,growth inhibition,[5]; at 100.0 µM,96% (active)
same,growth inhibition,[6]; at 1.2 µM,0%
same,growth inhibition,[6]; at 3.7 µM,4%
same,growth inhibition,[6]; [17],7%
same,growth inhibition,[6]; at 11.0 µM,40%
same,growth inhibition,[6]; at 33.0 µM,31%
same,growth inhibition,[6]; [18],76% (active)
same,growth inhibition,[6]; at 50.0 µM,54.4%
same,growth inhibition,[6]; at 100.0 µM,94% (active)
same,growth inhibition,[7]; at 1.2 µM,6%
same,growth inhibition,[7]; at 3.7 µM,9%
same,growth inhibition,[7]; at 11.0 µM,19%
same,growth inhibition,[7]; at 33.0 µM,21%
same,growth inhibition,[7]; at 100.0 µM,84% (active)
same,growth inhibition,[8]; [17],15%
same,growth inhibition,[8]; [18],80% (active)
same,growth inhibition,[8]; at 50.0 µM,94.7% (active)
same,growth inhibition,[9]; at 1.2 µM,8%
same,growth inhibition,[9]; at 3.7 µM,7%
same,growth inhibition,[9]; at 11.0 µM,57%
same,growth inhibition,[9]; at 33.0 µM,62%
same,growth inhibition,[9]; at 100.0 µM,97% (active)
same,growth inhibition,[10]; [17],5%
same,growth inhibition,[10]; [18],68%
same,growth inhibition,[10]; at 50.0 µM,89% (active)
same,growth inhibition,[11]; at 1.2 µM,-1%
same,growth inhibition,[11]; at 3.7 µM,1%
same,growth inhibition,[11]; [17],23%
same,growth inhibition,[11]; at 11.0 µM,26%
same,growth inhibition,[11]; at 33.0 µM,34%
same,growth inhibition,[11]; [18],97% (active)
same,growth inhibition,[11]; at 50.0 µM,96.1% (active)
same,growth inhibition,[11]; at 100.0 µM,93% (active)
same,growth inhibition,[12]; at 1.2 µM,-4%
same,growth inhibition,[12]; at 3.7 µM,22%
same,growth inhibition,[12]; at 11.0 µM,22%
same,growth inhibition,[12]; at 33.0 µM,9%
same,growth inhibition,[12]; at 100.0 µM,86% (active)
same,growth inhibition,[13]; at 1.2 µM,2%
same,growth inhibition,[13]; at 3.7 µM,9%
same,growth inhibition,[13]; at 11.0 µM,44%
same,growth inhibition,[13]; at 33.0 µM,61%
same,growth inhibition,[13]; at 100.0 µM,97% (active)
same,growth inhibition,[14]; at 1.2 µM,-11%
same,growth inhibition,[14]; at 3.7 µM,34%
same,growth inhibition,[14]; at 11.0 µM,47%
same,growth inhibition,[14]; at 33.0 µM,68%
same,growth inhibition,[14]; at 100.0 µM,97% (active)
same,growth inhibition,[15]; [17],28%
same,growth inhibition,[15]; [18],96% (active)
same,growth inhibition,[15]; at 50.0 µM,94.5% (active)
same,growth inhibition,[16]; at 1.2 µM,17%
same,growth inhibition,[16]; at 3.7 µM,49%
same,growth inhibition,[16]; at 11.0 µM,79% (active)
same,growth inhibition,[16]; at 33.0 µM,78% (active)
same,growth inhibition,[16]; at 100.0 µM,97% (active)
O=C1C(Br)=C(c2ccccc2)O/C1=C/C(=O)c1ccc(Br)cc1,growth inhibition,[1]; at 1.2 µM,2%
same,growth inhibition,[1]; at 3.7 µM,6%
same,growth inhibition,[1]; at 11.0 µM,12%
same,growth inhibition,[1]; at 33.0 µM,26%
same,growth inhibition,[1]; at 100.0 µM,75% (active)
same,growth inhibition,[2]; at 1.2 µM,3%
same,growth inhibition,[2]; at 3.7 µM,5%
same,growth inhibition,[2]; at 11.0 µM,10%
same,growth inhibition,[2]; at 33.0 µM,16%
same,growth inhibition,[2]; at 100.0 µM,44%
same,growth inhibition,[3]; at 1.2 µM,9%
same,growth inhibition,[3]; at 3.7 µM,22%
same,growth inhibition,[3]; at 11.0 µM,59%
same,growth inhibition,[3]; at 33.0 µM,84% (active)
same,growth inhibition,[3]; at 100.0 µM,86% (active)
same,growth inhibition,[4]; at 1.2 µM,2%
same,growth inhibition,[4]; at 3.7 µM,5%
same,growth inhibition,[4]; at 11.0 µM,10%
same,growth inhibition,[4]; at 33.0 µM,36%
same,growth inhibition,[4]; at 100.0 µM,88% (active)
same,growth inhibition,[5]; at 1.2 µM,4%
same,growth inhibition,[5]; at 3.7 µM,5%
same,growth inhibition,[5]; [17],-21%
same,growth inhibition,[5]; at 11.0 µM,11%
same,growth inhibition,[5]; at 33.0 µM,18%
same,growth inhibition,[5]; [18],34%
same,growth inhibition,[5]; at 50.0 µM,24.2%
same,growth inhibition,[5]; at 100.0 µM,49%
same,growth inhibition,[6]; at 1.2 µM,-1%
same,growth inhibition,[6]; at 3.7 µM,5%
same,growth inhibition,[6]; [17],-6%
same,growth inhibition,[6]; at 11.0 µM,8%
same,growth inhibition,[6]; at 33.0 µM,20%
same,growth inhibition,[6]; [18],25%
same,growth inhibition,[6]; at 50.0 µM,21.1%
same,growth inhibition,[6]; at 100.0 µM,92% (active)
same,growth inhibition,[7]; at 1.2 µM,3%
same,growth inhibition,[7]; at 3.7 µM,6%
same,growth inhibition,[7]; at 11.0 µM,13%
same,growth inhibition,[7]; at 33.0 µM,28%
same,growth inhibition,[7]; at 100.0 µM,96% (active)
same,growth inhibition,[8]; [17],-7%
same,growth inhibition,[8]; [18],39%
same,growth inhibition,[8]; at 50.0 µM,53.9%
same,growth inhibition,[9]; at 1.2 µM,1%
same,growth inhibition,[9]; at 3.7 µM,1%
same,growth inhibition,[9]; at 11.0 µM,4%
same,growth inhibition,[9]; at 33.0 µM,9%
same,growth inhibition,[9]; at 100.0 µM,18%
same,growth inhibition,[10]; [17],-13%
same,growth inhibition,[10]; [18],12%
same,growth inhibition,[10]; at 50.0 µM,29.7%
same,growth inhibition,[11]; at 1.2 µM,-2%
same,growth inhibition,[11]; at 3.7 µM,-2%
same,growth inhibition,[11]; [17],-16%
same,growth inhibition,[11]; at 11.0 µM,-1%
same,growth inhibition,[11]; at 33.0 µM,6%
same,growth inhibition,[11]; [18],21%
same,growth inhibition,[11]; at 50.0 µM,15.4%
same,growth inhibition,[11]; at 100.0 µM,84% (active)
same,growth inhibition,[12]; at 1.2 µM,1%
same,growth inhibition,[12]; at 3.7 µM,3%
same,growth inhibition,[12]; at 11.0 µM,7%
same,growth inhibition,[12]; at 33.0 µM,31%
same,growth inhibition,[12]; at 100.0 µM,69%
same,growth inhibition,[13]; at 1.2 µM,-2%
same,growth inhibition,[13]; at 3.7 µM,1%
same,growth inhibition,[13]; at 11.0 µM,9%
same,growth inhibition,[13]; at 33.0 µM,20%
same,growth inhibition,[13]; at 100.0 µM,89% (active)
same,growth inhibition,[14]; at 1.2 µM,1%
same,growth inhibition,[14]; at 3.7 µM,5%
same,growth inhibition,[14]; at 11.0 µM,15%
same,growth inhibition,[14]; at 33.0 µM,37%
same,growth inhibition,[14]; at 100.0 µM,94% (active)
same,growth inhibition,[15]; [17],-16%
same,growth inhibition,[15]; [18],62%
same,growth inhibition,[15]; at 50.0 µM,52.6%
same,growth inhibition,[16]; at 1.2 µM,2%
same,growth inhibition,[16]; at 3.7 µM,3%
same,growth inhibition,[16]; at 11.0 µM,13%
same,growth inhibition,[16]; at 33.0 µM,25%
same,growth inhibition,[16]; at 100.0 µM,79% (active)
